# Measurements from the supplement of paper PMC6555819.
# How the values were obtained:
# Test in all cases: PBM binding z-score (relative to random genomic background probes); higher = stronger binding; sequences stand for … in GC…GCGATTGACAGCGTAGAATGAAGG
# [1] = system: PPARg:RXRa DBDmut IVT, anti-RXR (DBD mutation: RXRa K156A/R161A, NR concentration 270 nM, RXRa partner concentration 90 nM)
# In short: (§1)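 Binding buffer was PBS pH 7.4 with 2% milk, 0.02% Triton X-100, 1 mM DTT, 0.2 mg/mL BSA and 0.4 mg/ml salmon testes DNA. In it, ligand-free nuclear receptor dimers were incubated 1 h on custom Agilent 4×180K protein-binding microarrays carrying double-stranded probes. Antibodies against each partner (one per run) detected binding, and z-scores were calculated against random background probes after regression normalization of scanned fluorescence.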
# [2] = system: PPARg:RXRa IVT, anti-PPARg (NR concentration 270 nM, RXRa partner concentration 90 nM)
# In short: as §1
# [3] = system: PPARg homodimer (NR concentration 180 nM)
# In short: as §1
# [4] = system: PXR:RXRa (NR concentration 270 nM, RXRa partner concentration 90 nM)
# In short: as §1
# [5] = system: PXR homodimer (NR concentration 270 nM)
# In short: as §1
# [6] = system: RARa:RXR (NR concentration 270 nM, RXRa partner concentration 90 nM)
# In short: as §1
# [7] = system: RARa homodimer (NR concentration 270 nM)
# In short: as §1
# [8] = system: RARb:RXRa (NR concentration 270 nM, RXRa partner concentration 90 nM)
# In short: as §1
# [9] = system: RARb homodimer (NR concentration 270 nM)
# In short: as §1
# [10] = system: RARg:RXRa (NR concentration 270 nM, RXRa partner concentration 90 nM)
# In short: as §1
# [11] = system: RARg homodimer (NR concentration 270 nM)
# In short: as §1
# [12] = system: RXRa DBDmut IVT, anti-RXR (DBD mutation: RXRa K156A/R161A, NR concentration 90 nM)
# In short: as §1
# [13] = system: RXRa homodimer (NR concentration 180 nM)
# In short: as §1
# [14] = system: THRa:RXRa (NR concentration 90 nM, RXRa partner concentration 90 nM)
# In short: as §1
# [15] = system: THRa homodimer (NR concentration 90 nM)
# In short: as §1
# [16] = system: VDR:RXRa (NR concentration 270 nM, RXRa partner concentration 90 nM)
# In short: as §1
# [17] = system: VDR homodimer (NR concentration 270 nM)
# In short: as §1
# [18] = system: PPARg DBDmut IVT, anti-PPARg (DBD mutation: PPARg1 K132A/R137A, NR concentration 270 nM)
# In short: as §1
Sequence,PBM binding z-score [1],PBM binding z-score [2],PBM binding z-score [3],PBM binding z-score [4],PBM binding z-score [5],PBM binding z-score [6],PBM binding z-score [7],PBM binding z-score [8],PBM binding z-score [9],PBM binding z-score [10],PBM binding z-score [11],PBM binding z-score [12],PBM binding z-score [13],PBM binding z-score [14],PBM binding z-score [15],PBM binding z-score [16],PBM binding z-score [17],PBM binding z-score [18]
CTATATAGGTTAAGGGGGTCATTCAGTTTGAAAG,7.39,7.38,4.56,6.35,12.1,6.42,1.99,3.91,3.8,5.72,4.34,2.61,6.69,4.18,1.99,7.71,6.17,
ATATGTAGGTTAGAGTCATTCAGAAAGTAGGGAA,6.33,6.41,1.2,0.349,0.624,0.989,1.78,1.02,0.746,0.752,0.891,0.428,0.703,,0.254,,0.387,1.55
CGAACTAGGTCACCAGGACAGTGATGAGGTTGGA,7.98,8.61,2.34,1.5,0.423,2.69,0.546,4.16,3.53,4.4,5.41,1.28,3.45,3.42,2.08,,1.13,0.614
CGAACTAGGTCAAAGGACAGGGAAAGGCGACGTA,7.68,8.19,2.31,0.895,-0.253,2.37,0.0193,3.9,3.14,,4.68,1.07,2.78,2.49,0.631,1.27,0.464,4.37
TCGAGTAGGTTTCGGGGGCATTCAGGGATGAAGA,2.63,3.84,1.79,2.62,2.07,2.22,0.713,1.67,1.5,2.01,1.38,1.48,1.5,3.54,1.69,2.7,3.56,
CCGAGTAGGTTACGAGCGGGCATTCAGTGCGAAT,4.42,2.97,0.117,1.73,0.506,0.0464,-0.596,0.908,0.628,0.683,0.688,0.309,0.313,1.23,-0.803,0.355,-0.206,
CGAACTAGGTCAAACGACAGTGAAAGGCGACGTA,8.02,8.26,1.9,1.19,-0.315,2.13,0.265,3.7,2.49,4.21,4.7,1.76,3.32,2.29,0.23,,0.347,0.569
CCGAGTAGGTTACGAGGGGGCATCCAGTGCGAAT,4.1,4.45,1.63,4.3,2.67,2.86,0.122,2.1,2.11,2.95,2.31,0.736,2.02,3.7,0.756,4.75,2.87,
